Source: PubChem BioAssay (NCI)
Where “and” joins values, the source holds several entries; their conditions need not be identical. Identical values can stand only once. This is part of a sample that, as a whole, favours compounds with a hit. Of some 79,000 tested, about 15% had one in any assay. Calls of active or inactive are those of the source. Cut-off read from the data, not from the text of the source: active = growth inhibition above about 70%; inactive = the rest.

Legend:
[1] = NCI Yeast Anticancer Drug Screen. Data for the rad50 strain (AID 155);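 note: 0% = growth of vehicle-only cultures of the same strain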; conditions: S. cerevisiae rad50 strain growth inhibition; at 50.0 µM; hits give high values
Procedure, shortened: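 Cells are treated with compound, grown, and their growth is then scored against vehicle-only cultures of the same repair-deficient yeast strain.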

[2] = NCI Yeast Anticancer Drug Screen. Data for the mec2-1 strain (AID 157); conditions: S. cerevisiae mec2-1 strain, at 50.0 µM, hits give high values
Procedure, shortened: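 Vehicle-treated cultures served as reference for growth inhibition of compound-exposed mec2-1 yeast.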

[3] = NCI Yeast Anticancer Drug Screen. Data for the sgs1 mgt1 strain (AID 161);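 note: 0% = growth of cultures given vehicle only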; conditions: S. cerevisiae sgs1 mgt1 strain, at 50.0 µM, hits give high values
Procedure, shortened: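 Inhibition of yeast growth, normalised to vehicle-treated controls, is reported for a strain bearing genetic alterations in DNA damage repair.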

[4] = NCI Yeast Anticancer Drug Screen. Data for the cln2 rad14 strain (AID 165);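 note: 0% = growth equal to vehicle treated cultures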; conditions: S. cerevisiae cln2 rad14 strain, at 50.0 µM, hits give high values
Procedure, shortened: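 Each compound was tested on cln2 rad14 yeast. Inhibition of growth was calculated against vehicle-exposed controls.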

[5] = NCI Yeast Anticancer Drug Screen. Data for the bub3 strain (AID 167); conditions: S. cerevisiae bub3 mutant strain, at 50.0 µM, hits give high values
Procedure, shortened: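 Part of a panel of yeast mutants defective in DNA damage repair or cell cycle regulation. Each strain is grown with compound, and inhibition is calculated relative to solvent-treated cultures.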

[6] = NCI Yeast Anticancer Drug Screen. Data for the mlh1 rad18 strain (AID 175); conditions: S. cerevisiae mlh1 rad18 strain growth inhibition; at 50.0 µM; hits give high values
Procedure, shortened: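 Vehicle-treated cultures served as the reference for growth inhibition in a yeast strain carrying DNA damage repair alterations exposed to each compound.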

Measured: growth inhibition

CCOc1ccc(Nc2nc(=O)[nH]c3ccccc23)cc1CN(CCCl)CCCl
inactive: [1] 18.7% | [2] 0.95% | [3] 10.5% | [4] -19.4% | [5] 1.3% | [6] 22.4%

C[CH2][Sn](=[O])[c]1ccccc1
inactive: [1] -21.9% | [2] -17.6% | [3] 3.3% | [4] 10.3% | [5] -0.9% | [6] -23.4%

CC(C)CC(NC(=O)C(Cc1ccccc1)NC(=O)CNC(=O)CNC(=O)C(N)Cc1ccc(O)cc1)C(=O)O (stereo not drawn)
inactive: [1] 0.9% | [2] 2.85% | [3] -8.25% | [4] -7.5% | [5] -0.75% | [6] -11.2%

CC(C)CCC[C@@H](C)[C@H]1CC[C@H]2[C@@H]3CC=C4C[C@@H](OC(=O)F)CC[C@]4(C)[C@H]3CC[C@]12C
inactive: [1] 19.9% | [2] 20.6% | [3] 42.5% | [4] 35.9% | [5] 26.9% | [6] 33.7%

NNC(=O)Nc1nn[nH]n1
inactive: [1] 1.75% and -6.75% | [2] 8.2% and 8.5% | [3] 10.2% and -6.75% | [4] -19.4% and 6% | [5] -15% and 12.6% | [6] 7.95% and -3.6%

CCCCCCCCCCCCBr
inactive: [1] 10.7% | [2] -7.4% | [3] -5.1% | [4] -12.7% | [5] -10.3% | [6] -1.05%

CC(C)=CC1C(C(=O)OCCOc2ccccc2)C1(C)C (stereo not drawn)
inactive: [1] -0.75% | [2] -6.5% | [3] 10.2% | [4] -26.6% | [5] -13.6% | [6] -2.05%

O=C(O)c1ccc(Cl)c(Cl)c1
inactive: [1] 1.7% | [2] -5.4% | [3] 3.9% | [4] -14.2% | [5] 5.95% | [6] 0.45%

COc1cccc(/C=N/[N-]C(=O)c2ccncc2)c1[O-].[Ni+2].[OH3+]
inactive: [1] -14.6% | [2] -4.05% | [3] -12.1% | [4] 18.1% | [5] -12.2% | [6] -14.2%

CC1=CC(=O)CC2(C)CCC(C(C)CC(=O)CC(C)C)CC12OO (stereo not drawn)
active: [1] 89.4% and 88.8% | [2] 92.3% and 92% | [3] 91.6% and 91.4% | [4] 91.8% and 91.7% | [5] 89.4% | [6] 91.3% and 89.5%

C1OCN2CSCC12 (stereo not drawn)
inactive: [1] 4% | [2] 28.8% | [3] 30.4% | [4] 5.35% | [5] 27.9% | [6] 31.8%

CCCCSCCC(N)P(=O)(O)O (stereo not drawn)
inactive: [1] -68.8% | [2] -62.4% | [3] -42.4% | [4] 2.8% | [5] -15.2% | [6] -44.1%

COc1ccc(-c2nc(-c3ccc(N=Cc4ccc(N(CCCl)CCCl)cc4)cc3)cs2)cc1
inactive: [1] 58% | [2] 11.4% | [3] 57% | [4] 27.1% | [5] 11.5% | [6] 42.6%

CS(=O)(=O)Cl
inactive: [1] 7.65% | [2] -26.9% | [3] 16.4% | [4] 13.1% | [5] -4.85% | [6] 0%

Cc1ccc(S(=O)(=O)NNP(Br)(c2ccccc2)(c2ccccc2)c2ccccc2)cc1
inactive: [1] 26.3% | [2] -1.1% | [3] 5.7% | [4] -0.75% | [5] 5.35% | [6] 12.4%

O=C(O)c1ccccc1.O=C(O)c1ccccc1.O=C(O)c1ccccc1.O=C(O)c1ccccc1.[Cu].[Cu]
inactive: [1] 17.4% | [2] -10% | [3] 10.8% | [4] 3.85% | [5] 1.85% | [6] 17.1%

Nc1nnc[se]1
inactive: [1] 7.85% | [2] 5.35% | [3] -8.1% | [4] -1.55% | [5] -4.2% | [6] -1.6%

CC12CCC(O)CC1CCC1C2CCC2(C)C(C3=CC(=O)OC3)CCC12 (stereo not drawn)
inactive: [1] 7.05% | [2] 18.4% | [3] 30.6% | [4] 12.1% | [5] 12.1% | [6] 42.5%

CN(C)C(=O)Oc1c(-c2ccccc2)c(=O)n2c3ccccc3n3c(=O)n(C)c(=O)c1c23
inactive: [1] 21.8% | [2] 23.4% | [3] -0.9% | [4] 17.1% | [5] 11.7% | [6] 19.8%

[CH3][Sn]1([CH3])[O]C(=O)c2ccccc2C(=O)[O]1
inactive: [1] 6.8% | [2] 15.7% | [3] 23.6% | [4] -13.4% | [5] -13.4% | [6] -13.8%

CC1(C(N)Cc2c[nH]c3ccccc23)OCCO1 (stereo not drawn)
inactive: [1] -7.7% | [2] -0.1% | [3] -28.6% | [4] -6.55% | [5] -0.25% | [6] 4.1%

C(=NC1CCCCC1)c1c[nH]c2ccccc12
inactive: [1] -24.9% | [2] -39.6% | [3] -5.05% | [4] 4.7% | [5] -27.5% | [6] -17.8%

ClCc1cccc2ccccc12
inactive: [1] -28.7% | [2] -4.7% | [3] -26.1% | [4] -6.05% | [5] -7.6% | [6] -39%

COc1cc(CC[N+](C)(C)C)cc(OC)c1OC
inactive: [1] 4.95% | [2] 6.1% | [3] 7.85% | [4] 25.2% | [5] 9.5% | [6] 34.7%

O=C(OCC1CCCN2CCCCC12)c1cccnc1 (stereo not drawn)
inactive: [1] 7.7% | [2] -10.8% | [3] -28.3% | [4] 14.9% | [5] -8.5% | [6] -25.3%

O=N[O-].O=N[O-].[Co].[NH2-].[NH2-].[NH2-].[NH2-]
inactive: [1] 0.1% | [2] -11.5% | [3] -3.5% | [4] -14.3% | [5] 2.15% | [6] 26.9%

CO/C=C/c1ccc2c(c1)OCO2
inactive: [1] 34.6% | [2] 25.5% | [3] 16.7% | [4] 10.2% | [5] 12.7% | [6] -10.8%

Cc1ccc(CCl)c(C)c1
inactive: [1] -21.1% | [2] 8.4% | [3] -6.95% | [4] -39% | [5] 5.45% | [6] -19%

CCCCCCCC(=O)O.[Pb]
inactive: [1] 3.55% | [2] 5.55% | [3] 3% | [4] 13.9% | [5] -6% | [6] 14.8%

CCCCCCCCCCCCCCCCCCC[As](=O)(O)CCCCCCCCCCCCCCCCCCC
inactive: [1] 46.2% | [2] 19.2% | [3] 23.4% | [4] -2.2% | [5] 13.4% | [6] 30.4%

CC1([N+](=O)[O-])COP(=O)(NCc2ccccc2)OC1 (stereo not drawn)
inactive: [1] 11.9% | [2] -20.9% | [3] -9.3% | [4] -4.8% | [5] 6.2% | [6] 2.35%

c1ccc(C2=NCN3CC23c2ccccc2)cc1 (stereo not drawn)
inactive: [1] -3.6% | [2] 2.2% | [3] 14.4% | [4] 13.4% | [5] -48.8% | [6] 3.45%

CCN1CC2(C)CCC(OC)C34C5CC6CCC(O)(C5C(=O)O6)C(C(O)C23)C14 (stereo not drawn)
inactive: [1] -9.45% | [2] -44% | [3] 2% | [4] -0.5% | [5] -34.1% | [6] -57.7%

CC(C)[C@H](C)/C=C/[C@@H](C)C1CC[C@H]2[C@@]34C=C[C@]5(C[C@@H](O)CC[C@]5(C)[C@H]3CC[C@]12C)OO4 (stereo partly drawn)
inactive: [1] 11.8% | [2] 19% | [3] -13.2% | [4] 2.15% | [5] -20.4% | [6] -31.6%

CCNC(Cc1ccccc1)c1ccco1 (stereo not drawn)
inactive: [1] -2.35% | [2] -12.1% | [3] -15.5% | [4] 18.8% | [5] -10.2% | [6] 12.5%

COP(=O)(OC)N1CCCCC1
inactive: [1] 29% | [2] 20.4% | [3] 12.7% | [4] 12.4% | [5] 22% | [6] 27.6%

CC(C)CCCC(C)CO[P+](=O)OCC(C)CCCC(C)C (stereo not drawn)
inactive: [1] 31.9% | [2] 7.4% | [3] 18.5% | [4] 20.4% | [5] 5.8% | [6] 1.25%

CCC1CN2CCc3cc(OC)c(OC)cc3C2CC1CC1c2cc(OC)c(OC)cc2CCN1C(=O)C(N)Cc1ccccc1 (stereo not drawn)
inactive: [1] -8.25% | [2] -0.5% | [3] -2.3% | [4] -3.05% | [5] -5.05% | [6] 8.5%
